Rows were chosen to be rich in hits. Some 2.2% of all compounds tested hit in one or more screens of this group.
ATXN2 expr inh: Primary qHTS for Inhibitors of ATXN expression; HEK-293 ATXN2-luciferase reporter, luminescence, 24 h; Potency, µM (highest dose often 57 µM), inactives show at the highest dose activity change, negative = inhibition, most hits filed as inhibitors; hit rate 0.72% among 360,000; AID 1745845, 2022; further: potency means the concentration at half of the fitted maximal effect; on the % scale 0 is the no-effect control and ±100 the full control effect; nearly all actives have a fitted effect of over 55% in size
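ATXN2-luciferase reporter cells (luciferase flanked by upstream and downstream ATXN2 gene portions) were treated 24 h at 37 °C with compounds at up to 57 uM. SteadyGlo luminescence gave expression; GF-AFC fluorescence gave viability.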
TGFb SMAD3 inh: qHTS for Inhibitors of TGF-b | HepG2 CAGA-GFP TGF-b/SMAD3 reporter, GFP fluorescence, 18 h; TGF-beta stimulated, 500 pg/mL final | Potency, µM (highest dose often 46.1 µM), for the others: at the top dose activity, negative = inhibition, actives largely listed as inhibitors | hit rate 1.2% among 410,000; further: potency means the concentration at half of the fitted maximal effect; on the % scale 0 is the no-effect control and ±100 the full control effect; nearly all actives have a fitted effect of over 65% in size
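Inhibition was scored as loss of TGF-beta-induced (500 pg/mL final, 18 hours, 37 degrees C) GFP in HEPG2 cells carrying a CAGA-GFP reporter, in DMEM with 1% FBS. Well GFP was summed per cell; Activity was normalised to unstimulated and stimulated DMSO wells, then concentration-response fitting.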
IDH1 R132H inh: qHTS for Inhibitors of mutant isocitrate dehydrogenase 1 (IDH1): qHTS; IDH1-R132H enzyme, NADPH consumption, diaphorase/resazurin fluorescence; hit rate 0.093% among 390,000; Isocitrate dehydrogenase [NADP] cytoplasmic (Homo sapiens), O75874; Potency, µM (top dose mostly 76.6 µM), for the others: at the highest dose activity change, negative = inhibition, most hits filed as inhibitors; further: potency means the concentration at half of the fitted maximal effect; on the % scale 0 is the no-effect control and ±100 the full control effect; nearly all actives have a fitted effect of over 65% in size
Target sequence (O75874 whole entry R132H, stated change not applied): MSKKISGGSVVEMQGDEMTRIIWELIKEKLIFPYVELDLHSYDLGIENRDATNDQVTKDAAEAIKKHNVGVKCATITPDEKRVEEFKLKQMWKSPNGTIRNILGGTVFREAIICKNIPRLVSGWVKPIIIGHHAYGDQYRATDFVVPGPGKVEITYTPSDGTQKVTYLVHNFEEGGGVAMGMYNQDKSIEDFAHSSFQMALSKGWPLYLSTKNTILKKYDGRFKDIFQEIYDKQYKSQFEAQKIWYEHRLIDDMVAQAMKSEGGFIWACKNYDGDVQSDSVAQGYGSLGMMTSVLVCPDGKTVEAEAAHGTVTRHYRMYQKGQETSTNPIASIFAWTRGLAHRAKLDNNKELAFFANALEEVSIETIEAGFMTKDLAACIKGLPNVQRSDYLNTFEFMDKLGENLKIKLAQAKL
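IDH1-R132H (0.5 ug/mL) preincubated 30 min with compound, then NADPH (0.016 mM) and alpha-KG (2 mM) added; 80 min at RT, pH 7.5. Remaining NADPH coupled via diaphorase/resazurin to fluorescence (540/590 nm); concentration-response curves normalized to no-enzyme control.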
HepG2 tox: qHTS for Inhibitors of TGF-b: Cytotox Counterscreen; HepG2 CAGA-GFP viability, ATP luminescence, 18 h; Potency, µM (top dose mostly 46.1 µM), inactives show at the top dose activity change, negative = cytotoxicity, hits mostly cytotoxic; hit rate 0.76% among 410,000; AID 588856, 2011; further: potency means the concentration at half of the fitted maximal effect
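HepG2 CAGA-GFP cells (1000/well, DMEM with 1% FBS) received compound, then TGF-beta at 500 pg/mL final, and were incubated 18 hours at 37 degrees C. Viability was read by CellTiter-Glo luminescence. Media-only wells were set as complete cell-killing and DMSO as no toxicity.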
LDHA block: qHTS assay for inhibitors of human lactate dehydrogenase; L-lactate dehydrogenase A chain (Homo sapiens), P00338; purified LDHA, NADH/diaphorase-resazurin fluorescence; active compounds read low; activity change, % (values are at about 110 or 230 µM); hit rate 0.15% among 480,000; AID 1347041, 2019; in the data active means activity change below about -30%; inconclusive means mostly about -25% to -30%;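 further: plate controls were DMSO wells for no effect and wells without enzyme for full effect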
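Enzyme activity of human lactate dehydrogenase 5 (2 nM; 0.06 mM NADH, 0.2 mM pyruvate, 5 min, RT) is measured via a resazurin/diaphorase fluorescence readout of residual NADH.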
S2 tox: Viability Counterscreen for Primary qHTS for Inhibitors of ATXN expression; S2 cells (HEK-293 line with an ATXN2-luciferase reporter) viability, CellTiter-Fluor protease fluorescence, 24 h; Potency, µM (titrated, usually from 56.7 µM), usual class: cytotoxic; hit rate 0.49% among 400,000; AID 651635, 2014; further: potency means the concentration at half of the fitted maximal effect; nearly all actives have a fitted effect of over 40% in size
An asterisk follows results filed as active; i = inactive; ? = inconclusive; / = no result given; ! = a repeat was not active; [ ] = dose if it differs, or a comment. Unless noted, the call rests on the fitted dose curve; in most records, active means well fitted curve in the direction sought with a large enough effect; inconclusive means small, poorly fitted or top-dose-only effect, or another doubt; inactive means no such curve, though single readings can be large; an effect the other way counts as inactive or inconclusive.

SMILES	ATXN2 expr inh	TGFb SMAD3 inh	IDH1 R132H inh	HepG2 tox	LDHA block	S2 tox
O=C(Nc1cccc(Cl)c1)c1cc(S(=O)(=O)NCCc2ccc(Cl)cc2)ccc1F	-34.8%	11.2µM*	0.0%	-125.7%	-0.1	i
O=S(=O)(CCSc1ccccn1)c1nc2ccccc2s1	?	8.91µM*	6.2%	10µM*	1.0	/
O=[N+]([O-])c1cc(Br)c(O)c(/C=N/Nc2nnnn2-c2cccc3ccccc23)c1	-22.9%	?	6.0%	-93.1%	-36.8*	i
O=C(Nc1ccc(Cl)cn1)c1ccc([N+](=O)[O-])o1	?	11.2µM*	3.7%	17.8µM*	2.6	i
C[C@@H]1COC(=O)[C@H](Cc2ccc(F)cc2)CC/C=C/C[C@@H](CC(=O)N[C@@H](CO)Cc2ccccc2)C(=O)N1	6.4%	-3.1%	-5.5%	-12.8%	-2.7	i
c1ccc(-c2sc3ccccc3c2-c2ccc(OCCN3CCCC3)cc2)cc1	25.1µM*	?	8.3%	11.2µM*	3.6	?
CC1(C(=O)Nc2ccc(Cl)c(C(F)(F)F)c2)Cc2c(-c3ccc(C(N)=O)cc3)ccnc2O1 (configuration not stated)	-25.8%	11.2µM*	/	15.8µM*	-7.6	?
C=CCSc1nsc(NC(=O)Nc2ccc(F)cc2)n1	?	6.31µM*	6.0%	-37.9%	-1.5	8.91µM*
CSC(=Nc1ccccc1)N=C(SCc1ccccc1)N(C)C	?	5.62µM*	-6.6%	7.08µM*	-8.4	9.47µM*
CCOc1ccc2nc(N(CCCN(C)C)C(=O)c3ccc4c(c3)CCCC4)sc2c1	?	?	-6.0%	17.8µM*	4.4	i
CCOC(=O)CCCCCC(=O)Nc1ccc2c(c1)CC(=O)N([C@H](C)CO)C[C@@H](C)[C@H](CN(C)Cc1ccc3c(c1)OCO3)O2	2.6%	-9.4%	15.4%	-3.3%	1.8	i
c1ccc(CN=C(NCc2ccccc2)NCc2ccccc2)cc1	?	?	-2.1%	22.4µM*	3.4	i
COc1ccc(/C=N/NC(=O)c2ccc(O)cc2)cc1CN1CCCc2ccccc21	1.7%	12.6µM*	4.2%	-8.8%	0.9	i
O=C(/C=C/c1ccccc1)NC(=S)NNC(=O)c1cnccn1	14.1µM*	-22.3%	-4.2%	18.0%	0.8	?
O=C(O)c1ccccc1-c1ccc([N+](=O)[O-])cc1Cl	/	-15.1%	2.0%	-1.1%	-0.4	i
COc1cccc(-n2c(SCC(=O)Nc3ccc(F)cc3F)nc3c([nH]c4ccccc43)c2=O)c1	/	-6.9%	-5.8%	-21.3%	-11.8	/
O=C(CSc1nc2ccccc2c(=O)n1CCC(=O)NC1CCCCC1)Nc1ccccc1Cl	-14.4%	2.5%	-15.9%	-7.5%	0.8	i
O=C1CSCN1c1cc(Cl)ccc1Cl	-14.3%[11.3 µM]	5.9%	-1.6%	7.4%	-1.9	i
CC(C)(C)C(=O)Nc1oc(-c2ccccc2)c(-c2ccccc2)c1C#N	/	/	/	/	6.5	/
COc1ccc(Cn2cnc3c(N)c(C)c(C)cc32)cc1	?	11.7%	12.0%	7.7%	7.8	?
CCCNC(=O)C1(C)CCCN(CCC(=O)c2ccccc2)C1 (configuration not stated)	6.1%	15.8µM*	/	14.1µM*	-4.6	i
CN(C)CCCN(C(=O)/C=C/c1cccs1)c1nc2ccc(F)cc2s1	?	17.0%	-2.1%	15.8µM*	-9.6	/
CCOc1ccc(-n2c(C)nc3cc(C(=O)NCCC4=CCCCC4)ccc32)cc1	2.5%	17.8µM*	-10.0%	-30.6%	-0.3	i
CCc1cc(-c2nc(N)ncc2-c2ccc(Br)cc2)c(O)cc1OC	-15.4%	?	-2.9%	22.4µM*	1.0	i
CN1OC[C@@H]2CN[C@H](c3ccc(-c4cc5ccccc5o4)cc3)C[C@@H]21	0.199µM*	-16.0%	-4.3%	-34.0%	-3.2	i
SMILES	ATXN2 expr inh	TGFb SMAD3 inh	IDH1 R132H inh	HepG2 tox	LDHA block	S2 tox
Cc1ccc(/C=[N+](\[O-])c2ccc(N(C)C)cc2)c2nsnc12	?	7.94µM*	21.1%	14.1µM*	39.6	?
CCOc1cccc(/C(O)=C2\C(=O)C(=O)N(CCOC)C2c2cccnc2)c1 (configuration not stated)	/	/	/	/	9.5	/
CCn1cc(SCC(=O)N2CCc3ccccc32)c2ccccc21	7.0%	-23.1%	28.3%	-33.6%	3.4	i
COc1ccc(/C=C/c2cc(-c3ccc(C)cc3)o[n+]2C)cc1	?	10µM*	3.1%	-50.8%	-1.7	?
Cc1ccc(S(=O)(=O)N(CC(=O)NC2CC3CCC2C3)c2ccccc2)cc1 (configuration not stated)	/	-12.7%	0.0%	-27.0%	-42.6*	i
Cc1cccc(NC(=S)N/N=C/c2ccc([N+](=O)[O-])s2)c1	20µM*	7.08µM*	2.4%	6.31µM*	-1.9	/
COc1cc2c(C(F)(F)F)c(-c3ccsc3)oc(=O)c2cc1OC	-4.6%	?	7.9%	-22.3%	0.9	i
COc1ccccc1CNc1nc(NCc2ccccc2OC)c2sccc2n1	?	?	/	-52.0%	-11.0	?
C=C(C)COc1ccc(-c2ncncc2-c2ccc(Br)cc2)c(O)c1	-12.6%	?	5.8%	-21.9%	0.6	/
CCOc1c(Br)cc(CNc2ccc(N3CCN(C(C)=O)CC3)cc2)cc1OC	-23.9%	?	19.0%	-4.8%	2.4	i
Cc1cccc(C)c1OCC(=O)N1CCc2ccccc2C1	4.9%	-17.7%	6.2%	-9.5%	-5.5	i
CCCn1ccc2c(OCC(=O)Nc3ccccc3OCC)cccc2c1=O	-14.0%	?	-1.3%	-32.9%	-6.9	i

Assay outcomes: PubChem, National Center for Advancing Translational Sciences (NCATS)
